# Experimental data taken from paper PMC5540273 (PLoS ONE, 2017).
# Tested on: SRPK2
# Conditions: concentration: 1 μM, replicates: in singlicate; n = 1
# 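Note: KINOMEscan kinase panel screen.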
row,SMILES,%Inh
1,Cc1ccccc1-c1cc(-c2c[nH]nc2-c2ccccn2)ccn1 [GW680061],3%
2,Cl.Cl.Cl.N#Cc1ccc(CCNc2nccc(-c3cccc(CN4CCNCC4)c3)n2)cc1 [GSK2137462],0%
3,COc1cc2ncnc(Nc3cccc(Br)c3)c2cc1OC.Cl [GI230329],40%
4,CCc1ccc(-c2ccc3c(c2)-c2n[nH]cc2S(=O)(=O)N3C)cc1,14%
5,CNc1nc(-c2ccc3c(N)n[nH]c3c2)cc(N2C[C@@H](C(=O)NC3CCCCC3)OC[C@H]2C)n1 [GSK2375584],30%
6,NS(=O)(=O)c1cccc(N/C=C2\C(=O)Nc3ccc(S(=O)(=O)Cc4c(Cl)cccc4Cl)cc32)c1 [GSK398099],0%
7,COc1ccc(CSc2nnc(-c3ccc4ncsc4c3)o2)cc1C(F)(F)F,0%
8,O=C(Nc1n[nH]c2nc(-c3ccco3)c(Br)cc12)C1CCN(Cc2ccccc2)C1.O=C(O)[C@H](O)[C@@H](O)C(=O)O (stereo not drawn) [SB-742034],0%
9,CS(=O)(=O)CCNCc1nc(-c2ccc3ncnc(Nc4ccc5c(cnn5Cc5ccccc5)c4)c3c2)cs1.Cl.Cl [GW569716],33%
10,Cc1ccc(NC(=O)Nc2ccc(Cl)cc2)cc1-c1ccc(C(=O)Nc2ccncc2)cc1 [GSK1398472],0%
11,CC[C@@H]1CO[C@H](C(=O)Nc2ccccc2)CN1c1cc(-c2ccc3c(N)n[nH]c3c2)nc(NC)n1 [GSK2376236],0%
12,COC(=O)c1cccc(NC(=O)NC2CCN(c3ccnc(Nc4ccc(F)cc4)n3)C2)c1 (stereo not drawn) [GSK1379725],0%
13,O=c1cc(N2CCOCC2)nc2n(Cc3cccc(Cl)c3Cl)c3ccccc3n12 [GSK2299009],0%
14,COc1ccc(Nc2nccc(N3CCC(NC(=O)C(C)c4ccc(Cl)cc4)CC3)n2)cc1 (stereo not drawn) [GSK1379812],0%
15,Nc1ncnc2occ(-c3ccc4c(c3)CCN4C(=O)Cc3cc(F)ccc3F)c12 [GSK2645446],0%
16,Cc1c(Cn2c3ccccc3n3c(=O)cc(N4CCOCC4)nc23)cccc1C(F)(F)F [GSK2306394],0%
17,COc1ccc(Nc2nccc(N3CCC(NC(=O)c4cc5ccccc5s4)C3)n2)cc1 (stereo not drawn) [GSK1379738],0%
18,Cn1cncc1C(=O)NC1CCN(c2ccnc(Nc3ccc(F)cc3)n2)C1 (stereo not drawn) [GSK1379717],0%

row,SMILES,%Inh
1,CC(=O)c1cccc(NC(=O)NC2CCN(c3ccnc(Nc4ccc(F)cc4)n3)C2)c1 (stereo not drawn) [GSK1379710],28%
2,COc1cccc(C2=C(Nc3cc(Cl)c(O)c(Cl)c3)C(=O)NC2=O)c1 [SB-390767],5%
3,COc1cccc(CNC(=O)NC2CCN(c3ccnc(Nc4ccc(F)cc4)n3)C2)c1 (stereo not drawn) [GSK1379723],0%
4,Fc1ccc(-c2nn3cccc(F)c3c2-c2ccncc2)cc1 [GW475620],0%
5,CSc1ccc(-c2nc3n(c2-c2ccncc2)CCC3)cc1 [SKF-105561],25%
6,COc1ccc(CSc2nnc(-c3ccc4nccn4c3)o2)cc1C(F)(F)F,0%
7,O=C1NC(=O)C(c2ccc(Cl)cc2)=C1Nc1ccc(O)cc1 [SB-340867],18%
8,CC(=O)c1c(C)c2cnc(Nc3ccc(N4CCNCC4)cn3)nc2n(C2CCCC2)c1=O,0%
9,CNCc1ccc2nc(NC(=O)c3ccc(C(C)(C)C)cc3)cn2c1,5%
10,CNc1nc(-c2ccc3c(N)n[nH]c3c2)cc(N2C[C@@H](C(=O)Nc3ccccc3)CC[C@H]2C)n1 [GSK2298859],29%
11,COC(=O)c1cccc(NC(=O)NC2CCN(c3ccnc(Nc4ccc(OC)cc4)n3)C2)c1 (stereo not drawn) [GSK1379746],28%
12,Cc1ccccc1Cn1ccn2c(=O)cc(N3CCOCC3)nc12 [GSK2269905],0%
13,Nc1cccc(-c2ccc3c(N)n[nH]c3c2)n1 [GSK2192730],0%
14,COc1ccc(CSc2nnc(-c3ccc4c(c3)CCO4)o2)cc1,0%
15,COC(=O)C(Cc1ccccc1)NC(=O)NC1CCN(c2ccnc(Nc3ccc(F)cc3)n2)C1 (stereo not drawn) [GSK1379714],38%
16,c1ccc(-c2ccnc3[nH]ccc23)cc1 [SB-693578],7%
17,Cc1nccc(-c2c(-c3ccc(F)cc3)ncn2CCCN2CCOCC2)n1.Cl [SB-282975],0%
18,COc1nccc(-c2c(-c3ccc(F)cc3)ncn2CCCN2CCOCC2)n1 [SB-282852],26%
